# Data as given in PubChem BioAssay AID1159580 (chemical genetic matrix, 2015).
# Where “and” joins values, the source holds several entries; their conditions need not be identical. Equal entries are not always repeated. The whole screen tested about 5,500 compounds, of which about 2,000 (36%) were called active. Another 18% or so got no clear call; they are omitted. Cut-off read from the data, not from the text of the source: active = normalized growth mostly below about 0.91 (no sharp cut-off); inconclusive = no clear call, values can overlap the other calls; inactive = mostly above about 0.92. This is one part of the list. The source holds several records for some structures; these can differ, active in one and inactive in another.
# Experiment: chemical genetic growth profiling, strain panel (AID 1159580);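 note: tested at 20 µM; growth read once vehicle control cultures reached saturation at 30 °C; 1 = growth at the plate median or of vehicle wells; lower values mean less growth of the strain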
# Details: growth OD
compound,measurement,setting,value
CSc1ccc2c(c1)C(N1CCN(C)CC1)Cc1ccccc1S2 (centres undefined),normalized growth,"S. cerevisiae deletion strains, locus YKL085W, strain MDH1 (second series), stronger effect = lower value",0.987 (inactive)
same,normalized growth,"S. cerevisiae deletion strains, locus YKL085W, strain MDH1, stronger effect = lower value",0.987 (inactive)
same,normalized growth,"S. cerevisiae deletion strains, locus YKL190W, strain CNB1, stronger effect = lower value",0.657 (active)
same,normalized growth,"S. cerevisiae deletion strains, locus YKR001C, strain vps1, stronger effect = lower value",0.0823 (active)
same,normalized growth,"S. cerevisiae deletion strains, locus YLR039C, strain RIC1, stronger effect = lower value",1.54 [resistant] (active)
same,normalized growth,"S. cerevisiae deletion strains, locus YLR058C, strain SHM2, stronger effect = lower value",0.77 (active)
same,normalized growth,"S. cerevisiae deletion strains, locus YLR102C, strain apc9, stronger effect = lower value",0.987 (inactive)
same,normalized growth,"S. cerevisiae deletion strains, locus YLR262C, strain YPT6, stronger effect = lower value",1.56 [resistant] (active)
same,normalized growth,"S. cerevisiae deletion strains, locus YLR268W, strain sec22, stronger effect = lower value",0.901 (inactive)
same,normalized growth,"S. cerevisiae deletion strains, locus YLR330W, strain CHS5, stronger effect = lower value",0.994 (inactive)
same,normalized growth,"S. cerevisiae deletion strains, locus YLR342W, strain FKS1 (second series), stronger effect = lower value",0.2 (active)
same,normalized growth,"S. cerevisiae deletion strains, locus YLR418C, strain cdc73, stronger effect = lower value",0.575 (active)
same,normalized growth,"S. cerevisiae deletion strains, locus YML032C, strain rad52, stronger effect = lower value",0.894 (active)
same,normalized growth,"S. cerevisiae deletion strains, locus YML124C, strain tub3, stronger effect = lower value",0.995 (inactive)
same,normalized growth,"S. cerevisiae deletion strains, locus YMR078C, strain ctf18, stronger effect = lower value",0.993 (inactive)
same,normalized growth,"S. cerevisiae deletion strains, locus YMR223W, strain ubp8, stronger effect = lower value",0.779 (active)
same,normalized growth,"S. cerevisiae deletion strains, locus YMR263W, strain SAP30, stronger effect = lower value",0.917 (inactive)
same,normalized growth,"S. cerevisiae deletion strains, locus YMR307W, strain GAS1, stronger effect = lower value",0.514 (active) and 0.999 (inactive)
same,normalized growth,"S. cerevisiae deletion strains, locus YNL067W, strain RPL9B, stronger effect = lower value",0.914 (inactive)
same,normalized growth,"S. cerevisiae deletion strains, locus YNL128W, strain TEP1, stronger effect = lower value",0.771 (active) and 1.09 (inactive)
same,normalized growth,"S. cerevisiae deletion strains, locus YNL153C, strain GIM3, stronger effect = lower value",0.747 (active)
same,normalized growth,"S. cerevisiae deletion strains, locus YNL175C, strain NOP13, stronger effect = lower value",1.02 (inactive)
same,normalized growth,"S. cerevisiae deletion strains, locus YNL197C, strain WHI3, stronger effect = lower value",1.06 (inactive)
same,normalized growth,"S. cerevisiae deletion strains, locus YNL224C, strain SQS1, stronger effect = lower value",1.01 (inactive)
same,normalized growth,"S. cerevisiae deletion strains, locus YNL233W, strain BNI4, stronger effect = lower value",0.696 (active)
same,normalized growth,"S. cerevisiae deletion strains, locus YNL250W, strain rad50, stronger effect = lower value",1.01 (inactive)
same,normalized growth,"S. cerevisiae deletion strains, locus YNL271C, strain bni1, stronger effect = lower value",0.977 (inactive)
same,normalized growth,"S. cerevisiae deletion strains, locus YNL298W, strain CLA4, stronger effect = lower value",0.979 (inactive)
same,normalized growth,"S. cerevisiae deletion strains, locus YNL307C, strain MCK1, stronger effect = lower value",0.791 (active)
same,normalized growth,"S. cerevisiae deletion strains, locus YNL322C, strain KRE1, stronger effect = lower value",0.773 (active)
same,normalized growth,"S. cerevisiae deletion strains, locus YNR052C, strain pop2, stronger effect = lower value",0.705 (active)
same,normalized growth,"S. cerevisiae deletion strains, locus YOL006C, strain TOP1, stronger effect = lower value",0.413 (active)
same,normalized growth,"S. cerevisiae deletion strains, locus YOL012C, strain htz1",0.27 (inactive)
same,normalized growth,"S. cerevisiae deletion strains, locus YOL147C, strain pex11, stronger effect = lower value",0.944 (inactive)
same,normalized growth,"S. cerevisiae deletion strains, locus YOR061W, strain CKA2, stronger effect = lower value",0.122 (active)
same,normalized growth,"S. cerevisiae deletion strains, locus YOR069W, strain VPS5, stronger effect = lower value",1 (inactive)
same,normalized growth,"S. cerevisiae deletion strains, locus YOR083W, strain WHI5 (second series), stronger effect = lower value",0.745 (active)
same,normalized growth,"S. cerevisiae deletion strains, locus YOR136W, strain idh2, stronger effect = lower value",0.938 (inactive)
same,normalized growth,"S. cerevisiae deletion strains, locus YOR144C, strain elg1, stronger effect = lower value",1.01 (inactive)
same,normalized growth,"S. cerevisiae deletion strains, locus YOR184W, strain ser1, stronger effect = lower value",0.82 (active)
same,normalized growth,"S. cerevisiae deletion strains, locus YOR316C, strain cot1, stronger effect = lower value",0.986 (inactive)
same,normalized growth,"S. cerevisiae deletion strains, locus YPL055C, strain LGE1, stronger effect = lower value",0.596 (active) and 0.806 (active)
same,normalized growth,"S. cerevisiae deletion strains, locus YPL241C, strain CIN2, stronger effect = lower value",0.996 (inactive)
same,normalized growth,"S. cerevisiae deletion strains, locus YPR119W, strain clb2, stronger effect = lower value",0.988 (inactive)
same,normalized growth,"S. cerevisiae deletion strains, locus YPR141C, strain kar3, stronger effect = lower value",0.998 (inactive)
same,normalized growth,"S. cerevisiae deletion strains, locus YPR163C, strain tif3, stronger effect = lower value",0.0814 (active)
same,normalized growth,"S. cerevisiae deletion strains, locus YPR167C, strain met16, stronger effect = lower value",0.986 (inactive)
same,normalized growth,"S. cerevisiae deletion strains, strain wtn01, stronger effect = lower value",0.717 (active)
same,normalized growth,"S. cerevisiae strains, strain wild type, stronger effect = lower value",0.698 (active)
